Data on five molecules can be found in PubChem BioAssay (EPA / NIEHS).

Experiment [1] can be described thus: BSK_LPS_SRB: Viability Assessment in the BioMAP Diversity Plus: LPS Assay (AID 2283079).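 Further: total protein by sulforhodamine B absorbance as a cytotoxicity measure; measured one day after compound addition; fitted in both directions against DMSO so loss or gain of signal counts.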 The conditions noted are these: primary human HUVEC with PBMC. The essentials: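 Cytotoxicity endpoint in human endothelial–PBMC co-culture: 24 h exposure, then SRB (0.1%) staining, 560 nm read.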
Read-out in experiment [2]: Interleukin-1 alpha (IL1a), IL1A (gene 3552)
Briefly: BSK_LPS_IL1a: BioMAP Diversity Plus: LPS Assay for Interleukin-1 alpha (IL1a) Biomarker Activity (AID 2283080). The conditions noted are these: primary human HUVEC with PBMC; actives raise or lower the signal. In short, it runs like this:
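Primary human HUVEC and PBMC co-culture stimulated with LPS is dosed and harvested at 24 h. Both increases and decreases in ELISA-measured IL-1a are scored relative to DMSO.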

Read-out in experiment [3]: Monocyte Chemoattractant Protein-1 (MCP1), CCL2 (gene 6347)
The experiment can be described thus: BSK_LPS_MCP1: BioMAP Diversity Plus: LPS Assay for Monocyte Chemoattractant Protein-1 (MCP1) Biomarker Activity (AID 2283081). The conditions noted are these: primary human HUVEC with PBMC; actives raise or lower the signal. The essentials: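 Values derive from bidirectional fitting against DMSO of ELISA-measured MCP-1 in a human primary endothelial and mononuclear cell co-culture, 24 h after chemical addition under LPS activation.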

A short description of experiment [4]: BSK_LPS_PGE2: BioMAP Diversity Plus: LPS Assay for Prostaglandin E2 (PGE2) Biomarker Activity (AID 2283082).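 On AC50: secreted prostaglandin E2 measured by ELISA in LPS-stimulated co-culture.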 The conditions noted are these: primary human HUVEC with PBMC; actives raise or lower the signal. The essentials:
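HUVEC plus PBMC co-culture stimulated with LPS; secreted PGE2 quantified by ELISA 24 h after chemical dosing. Activity fitted bidirectionally against DMSO as negative control and baseline; parallel SRB total-protein staining served as cytotoxicity check.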

Read-out in experiment [5]: Macrophage colony-stimulating factor (MCSF), CSF1 (gene 1435)
Briefly: BSK_LPS_MCSF: BioMAP Diversity Plus: LPS Assay for Macrophage colony-stimulating factor (MCSF) Biomarker Activity (AID 2283083). The conditions noted are these: primary human HUVEC with PBMC; actives raise or lower the signal. The essentials:
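Bidirectional fit versus DMSO of ELISA-measured M-CSF in co-cultured human umbilical vein endothelial cells and PBMC, sampled 24 h after dosing.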

Read-out in experiment [6]: Tissue Factor, F3 (gene 2152)
The experiment can be described thus: BSK_LPS_TissueFactor: BioMAP Diversity Plus: LPS Assay for Tissue Factor Biomarker Activity (AID 2283084). The conditions noted are these: primary human HUVEC with PBMC; actives raise or lower the signal. In short, it runs like this:
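Read-out: CD142 ELISA, 24 h. System: LPS-driven human endothelial/PBMC co-culture. Analysis: up- or down-signal fitted against DMSO.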

Read-out in experiment [7]: Tumor necrosis factor (Homo sapiens) (UniProt P01375)
The experiment can be described thus: BSK_LPS_TNFa: BioMAP Diversity Plus: LPS Assay for Tumour Necrosis Factor alpha (TNFa) Biomarker Activity (AID 2283085). The conditions noted are these: primary human HUVEC with PBMC; actives raise or lower the signal. In short, it runs like this: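 Human umbilical vein endothelial cells co-cultured with PBMC were exposed to test chemical and TNFa measured by ELISA 24 h after dosing. Bidirectional curve fitting was done relative to DMSO as negative control and baseline.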

Read-out in experiment [8]: Vascular cell adhesion molecule 1 (VCAM1), VCAM1 (gene 7412)
The experiment can be described thus: BSK_LPS_VCAM1: BioMAP Diversity Plus: LPS Assay for Vascular cell adhesion molecule 1 (VCAM1) Biomarker Activity (AID 2283086). The conditions noted are these: primary human HUVEC with PBMC; actives raise or lower the signal. The essentials:
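Human umbilical vein endothelial cells co-cultured with peripheral blood mononuclear cells under LPS stimulation were exposed to test chemical for 24 h. VCAM-1 levels were then measured by ELISA, with bidirectional curve fitting relative to DMSO as negative control and baseline.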

Read-out in a further experiment: CD38, CD38 (gene 952)
The experiment can be described thus: BSK_SAg_CD38: BioMAP Diversity Plus: SAg Assay for CD38 Biomarker Activity (AID 2283087). The conditions noted are these: primary human HUVEC with PBMC; actives raise or lower the signal. In short, it runs like this:
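Fluorescence ELISA of cell-surface CD38 served as the read-out, with either increase or decrease fitted against DMSO controls. Cells were a human umbilical vein endothelium plus PBMC co-culture under SEB/TSST-1 stimulation, measured 24 h after dosing.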

Read-out in the next experiment: CD40, CD40 (gene 958)
The experiment can be described thus: BSK_SAg_CD40: BioMAP Diversity Plus: SAg Assay for CD40 Biomarker Activity (AID 2283088). The conditions noted are these: primary human HUVEC with PBMC; actives raise or lower the signal. The essentials: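 Endpoint derived by fitting increases or decreases versus DMSO controls. CD40 is detected by fluorescence ELISA in a human vascular co-culture of endothelium and PBMC at 24 h.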

Read-out in experiment [9]: Monocyte Chemoattractant Protein-1 (MCP1), CCL2 (gene 6347)
Briefly: BSK_SAg_MCP1: BioMAP Diversity Plus: SAg Assay for Monocyte Chemoattractant Protein-1 (MCP1) Biomarker Activity (AID 2283090). The conditions noted are these: primary human HUVEC with PBMC; actives raise or lower the signal. In short, it runs like this:
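MCP-1 levels in the endothelial–PBMC SAg co-culture were quantified by ELISA at 24 h post-dosing; both increases and decreases versus DMSO scored. Cytotoxicity monitored by SRB total protein in parallel cultures.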

Read-out in experiment [10]: E-selectin (Homo sapiens) (UniProt P16581)
Briefly: BSK_SAg_Eselectin: BioMAP Diversity Plus: SAg Assay for Eselectin Biomarker Activity (AID 2283091). The conditions noted are these: primary human HUVEC with PBMC; actives raise or lower the signal. In short, it runs like this: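 Endpoint values derive from bidirectional fitting relative to DMSO, using ELISA-measured E-selectin in a human vascular co-culture (umbilical vein endothelium plus PBMC) sampled 24 h after dosing.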

Read-out in experiment [11]: Monokine induced gamma interferon (MIG), CXCL9 (gene 4283)
The experiment can be described thus: BSK_SAg_MIG: BioMAP Diversity Plus: SAg Assay for Monokine induced gamma interferon (MIG) Biomarker Activity (AID 2283092). The conditions noted are these: primary human HUVEC with PBMC; actives raise or lower the signal. In short, it runs like this:
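Values reflect bidirectional fitting of ELISA-measured MIG against DMSO vehicle, taken 24 h after dosing of a co-culture of human umbilical vein endothelial cells and peripheral blood mononuclear cells.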

Experiment [12] can be described thus: BSK_SAg_PBMCCytotoxicity: PBMC Cytotoxicity Assessment in the BioMAP Diversity Plus: SAg Assay (AID 2283093).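 Further: PBMC viability measured as Alamar Blue reduction fluorescence at 546/580 nm; fitted both ways against DMSO so a hit may be loss or gain of signal.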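 On AC50: PBMC superantigen activated with SEB plus TSST-1 one hour after compound addition.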 The conditions noted are these: primary human HUVEC with PBMC. In short, it runs like this:
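Human umbilical vein endothelial cells co-cultured with PBMC; PBMC (75,000/well) pre-treated with compound 1 h, then activated with SEB and TSST-1 (20 ng/mL final each) for 90 h. Alamar Blue added 6 h, fluorescence 546/580 nm; bidirectional fit versus DMSO.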

Read-out in experiment [13]: Interleukin-8 (IL8), CXCL8 (gene 3576)
Briefly: BSK_SAg_IL8: BioMAP Diversity Plus: SAg Assay for Interleukin-8 (IL8) Biomarker Activity (AID 2283094). The conditions noted are these: primary human HUVEC with PBMC; actives raise or lower the signal. The essentials:
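Human umbilical vein endothelial cells co-cultured with peripheral blood mononuclear cells; IL-8 measured by ELISA 24 h after chemical dosing. Bidirectional concentration-response fitting used DMSO as negative control and activity baseline.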

Experiment [14] can be described thus: BSK_SAg_Proliferation: Cell Proliferation Assessment in the BioMAP Diversity Plus: SAg Assay (AID 2283095).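 Further: relative cell number as total protein by SRB absorbance in sub-confluent culture.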 The conditions noted are these: primary human HUVEC with PBMC. The essentials:
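Human umbilical vein endothelial cells co-cultured with peripheral blood mononuclear cells; total protein measured by sulforhodamine B staining (0.1% SRB after 10% TCA fixation), absorbance at 560 nm, at 96 h. Bidirectional fit against DMSO baseline.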

Experiment [15] is described as follows: BSK_SAg_SRB: Viability Assessment in the BioMAP Diversity Plus: SAg Assay (AID 2283096).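 Further: cells read one day after compound addition; hits may be either gain or loss of signal compared with DMSO.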 The conditions noted are these: primary human HUVEC with PBMC. In short, it runs like this: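 Endothelial/PBMC primary human co-culture; compound 24 h; fix 10% TCA, stain 0.1% SRB, A560; protein content as cytotoxicity proxy; bidirectional curve fit, DMSO = baseline.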

Read-out in a further experiment: CD69, CD69 (gene 969)
The experiment can be described thus: BSK_SAg_CD69: BioMAP Diversity Plus: SAg Assay for CD69 Biomarker Activity (AID 2283089).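 On AC50: cell surface CD69 protein quantified by ELISA with fluorescence detection.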 The conditions noted are these: primary human HUVEC with PBMC; actives raise or lower the signal. The essentials:
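Values derive from bidirectional fitting relative to DMSO vehicle. Cells: umbilical vein endothelium plus peripheral blood mononuclear cells, treated 24 h before fluorescent ELISA for CD69.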

Active and inactive are the calls of the source. How the source made its calls: active means hit-call score of the fitted dose curve at least 0.9, where 1 is the maximum; inactive means score below 0.9.

Chain of E-selectin (Homo sapiens) (P16581 whole entry, looked up): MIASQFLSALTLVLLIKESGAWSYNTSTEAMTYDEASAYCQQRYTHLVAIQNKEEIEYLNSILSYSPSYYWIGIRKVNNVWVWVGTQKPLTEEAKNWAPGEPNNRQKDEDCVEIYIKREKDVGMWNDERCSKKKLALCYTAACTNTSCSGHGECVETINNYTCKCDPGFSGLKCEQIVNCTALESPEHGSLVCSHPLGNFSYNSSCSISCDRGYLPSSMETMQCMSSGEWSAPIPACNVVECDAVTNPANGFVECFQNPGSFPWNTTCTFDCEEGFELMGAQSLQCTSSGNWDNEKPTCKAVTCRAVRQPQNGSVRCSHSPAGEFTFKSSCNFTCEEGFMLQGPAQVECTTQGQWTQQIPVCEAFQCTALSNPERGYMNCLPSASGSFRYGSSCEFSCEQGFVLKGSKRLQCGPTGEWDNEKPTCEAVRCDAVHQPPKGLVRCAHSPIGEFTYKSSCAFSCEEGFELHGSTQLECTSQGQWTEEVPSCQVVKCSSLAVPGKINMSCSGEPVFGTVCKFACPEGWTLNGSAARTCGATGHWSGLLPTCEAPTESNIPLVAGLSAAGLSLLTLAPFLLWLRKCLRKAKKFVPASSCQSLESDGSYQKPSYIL
Chain of Tumor necrosis factor (Homo sapiens) (P01375 whole entry, looked up): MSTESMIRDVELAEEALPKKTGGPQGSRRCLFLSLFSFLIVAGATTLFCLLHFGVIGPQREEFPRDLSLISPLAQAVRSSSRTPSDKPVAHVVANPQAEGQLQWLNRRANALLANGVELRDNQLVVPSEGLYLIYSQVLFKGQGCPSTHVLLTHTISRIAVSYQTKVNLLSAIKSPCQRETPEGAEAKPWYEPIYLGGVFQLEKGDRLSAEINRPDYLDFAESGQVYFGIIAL

For the molecule `C#C[C@]1(O)CC[C@H]2[C@@H]3CCC4=CC(=O)CC[C@@H]4[C@H]3CC[C@@]21CC`, the outcome in [1], in [2], in experiment [3], in experiment [6], in [7] and in [8] was inactive. Besides, the outcome with CD38, CD38 (gene 952) is “inactive”; with CD40, CD40 (gene 958) it was “inactive”; in experiment [9], “inactive”; in [10], “inactive”; in experiment [11], “inactive”; in [12], “inactive”. The outcome in [14] and in [15] was inactive. For the same molecule, the AC50 in experiment [4] is 2.43 µM (active); in [5], 14.5 µM (active); in experiment [13] it was 6.98 µM (active).

For the molecule `CC1(C)C(C=C(Cl)Cl)C1C(=O)OCc1cccc(Oc2ccccc2)c1` (stereo not drawn), the AC50 in experiment [1] is 6.14 µM (active); in experiment [4], 4.13 µM (active); in [5], 4.63 µM (active); with CD69, CD69 (gene 969), 14.7 µM (active); in [14], 14.8 µM (active); in experiment [15] it was 5.14 µM (active). In addition, the outcome is “inactive” in [2]; “inactive” in [3]; “inactive” in [6]; “inactive” in [7]; “inactive” in experiment [8]; “inactive” with CD38, CD38 (gene 952). The outcome with CD40, CD40 (gene 958) was “inactive”; in experiment [9] it was “inactive”; in [10] it was “inactive”; in experiment [11] it was “inactive”; in experiment [12], “inactive”; in experiment [13] it was “inactive”.

Turning to `CCOC(=O)COc1cc(-n2ncc(C(F)(F)F)c(C)c2=O)c(F)cc1Cl`, the result in experiment [1], in experiment [2], in [3], in [4], in experiment [5] and in [6] was inactive. In addition, the outcome was “inactive” in experiment [7]; “inactive” in experiment [8]; “inactive” in the experiment with CD38, CD38 (gene 952); “inactive” in the experiment with CD40, CD40 (gene 958); “inactive” with CD69, CD69 (gene 969); “inactive” in experiment [9]. Besides, the outcome in [10], in experiment [11], in experiment [12], in experiment [13], in experiment [14] and in experiment [15] was inactive.

`CCCN(CCC)c1c([N+](=O)[O-])cc(C(F)(F)F)c(N)c1[N+](=O)[O-]`: the AC50 in experiment [1] is 13.8 µM (active); in [5] it was 20 µM (active); in experiment [7], 30.2 µM (active); in experiment [8] it was 30.7 µM (active); with CD40, CD40 (gene 958), 28.9 µM (active); in [9], 31 µM (active). The AC50 in experiment [10] is 29.3 µM (active); in experiment [11], 31.7 µM (active); in [12], 15 µM (active); in experiment [13] it was 20 µM (active); in experiment [14] it was 21 µM (active); in experiment [15], 14.7 µM (active). For the same molecule, the outcome in experiment [2] was “inactive”; in experiment [3] it was “inactive”; in experiment [4], “inactive”; in [6], “inactive”; in the experiment with CD38, CD38 (gene 952) it was “inactive”.

In the case of `C#CCOC(=O)[C@@H](C)Oc1ccc(Oc2ncc(Cl)cc2F)cc1`, the outcome in experiment [1], in [2], in [3], in [4], in experiment [5] and in experiment [6] was inactive. Besides, the outcome in experiment [7] is “inactive”; in experiment [8], “inactive”; with CD38, CD38 (gene 952) it was “inactive”; in the experiment with CD40, CD40 (gene 958), “inactive”; with CD69, CD69 (gene 969), “inactive”; in experiment [9] it was “inactive”. Further, the outcome in experiment [10], in experiment [11], in experiment [12], in [13], in experiment [14] and in experiment [15] was inactive.

The AC50 is the midpoint of the concentration-response curve, whichever way the signal moves.
